Data on ten molecules can be found in PubChem BioAssay (NCI).

About 79,000 compounds went through this panel and 15% of them were active in at least one assay; those are over-represented in the sample as a whole. A number with no mark means an inactive call. Calls of active or inactive are those of the source. Rule as the data show it: active = growth inhibition above about 70%; inactive = the rest.

The nature of experiment [1]: NCI Yeast Anticancer Drug Screen. Data for the rad50 strain (AID 155).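 Also: 0% = growth of vehicle-only cultures of the same strain.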 As to conditions: S. cerevisiae rad50 strain growth inhibition, hits give high values. The method, boiled down: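 Genetically altered yeast (DNA repair pathway); compound treatment; growth inhibition vs vehicle ctrl.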
Experiment [2] in a line: NCI Yeast Anticancer Drug Screen. Data for the mec2-1 strain (AID 157). As to conditions: S. cerevisiae mec2-1 strain, hits give high values. The procedure, abridged: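 Yeast mec2-1 mutant treated with compound. Readout: growth inhibition vs vehicle controls.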
A short description of experiment [3]: NCI Yeast Anticancer Drug Screen. Data for the sgs1 mgt1 strain (AID 161).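 Also: 0% = growth of cultures given vehicle only.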 The following applies: S. cerevisiae sgs1 mgt1 strain, hits give high values. The procedure, abridged: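 Genetically altered yeast, compound exposure, growth inhibition relative to vehicle.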
Experiment [4] can be described thus: NCI Yeast Anticancer Drug Screen. Data for the cln2 rad14 strain (AID 165).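 Also: 0% = growth equal to vehicle treated cultures.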 As to conditions: S. cerevisiae cln2 rad14 strain, hits give high values. The method, boiled down:
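cln2 rad14 yeast strain; compound exposure; growth inhibition read vs vehicle controls.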

Experiment [5] is described as follows: NCI Yeast Anticancer Drug Screen. Data for the bub3 strain (AID 167). As to conditions: S. cerevisiae bub3 mutant strain, hits give high values. The method, boiled down: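 Yeast carrying a defined mutation is treated with each compound, and growth is compared with that of vehicle-exposed cells to give inhibition.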
The nature of experiment [6]: NCI Yeast Anticancer Drug Screen. Data for the mlh1 rad18 strain (AID 175). The following applies: S. cerevisiae mlh1 rad18 strain growth inhibition, hits give high values. The method, boiled down:
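Yeast w/ defined DNA-repair lesions; compound exposure; growth vs vehicle controls → % inhibition.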

[7] abbreviates: at 5.0 µM (retest, dose inferred, filed as 0.5).
[8] abbreviates: at 50.0 µM (retest, dose inferred, filed as 5.0).

As for `O=[N+]([O-])c1ccc(N2CCOCC2)c2c1no[n+]2[O-]`, the growth inhibition was 98% (active) in experiment [1] (setting [7]); 99% (active) in experiment [1] (setting [8]); 90.9% (active) in experiment [1] (at 50.0 µM); 99% (active) in experiment [2] (setting [7]); 100% (active) in experiment [2] (setting [8]); 94% (active) in experiment [2] (at 50.0 µM). In addition, the growth inhibition in experiment [3] (setting [7]) is 94% (active); in experiment [3] (setting [8]), 99% (active); in experiment [3] (at 50.0 µM), 89% (active); in experiment [4] (setting [7]), 55%; in experiment [4] (setting [8]) it was 99% (active); in experiment [4] (at 50.0 µM), 74% (active). Moreover, the growth inhibition in experiment [5] (setting [7]) is 91% (active); in experiment [5] (setting [8]) it was 99% (active); in experiment [5] (at 50.0 µM) it was 92.2% (active); in experiment [6] (setting [7]), 98% (active); in experiment [6] (setting [8]), 99% (active); in experiment [6] (at 50.0 µM), 84.2% (active).

As to `COC(=O)[CH2][Sn]([CH2]C(=O)OC)([CH]1CCCCC1)[CH]1CCCCC1`, the growth inhibition in experiment [1] (setting [7]) was 3%; in experiment [1] (setting [8]), 65%; in experiment [1] (at 50.0 µM), 98.4% (active); in experiment [2] (setting [7]), -3%; in experiment [2] (setting [8]) it was 45%; in experiment [2] (at 50.0 µM) it was 97.2% (active). The growth inhibition in experiment [3] (setting [7]) was 2%; in experiment [3] (setting [8]), 69%; in experiment [3] (at 50.0 µM), 99.2% (active); in experiment [4] (setting [7]) it was 5%; in experiment [4] (setting [8]), 33%; in experiment [4] (at 50.0 µM), 98% (active). Moreover, the growth inhibition in experiment [5] (setting [7]) was 1%; in experiment [5] (setting [8]), 59%; in experiment [5] (at 50.0 µM) it was 97.2% (active); in experiment [6] (setting [7]), 2%; in experiment [6] (setting [8]) it was 48%; in experiment [6] (at 50.0 µM) it was 98.5% (active).

In the case of `ClCCN1CCOCC1`, the growth inhibition in experiment [1] (setting [7]) is 95% (active); in experiment [1] (setting [8]), 97% (active); in experiment [1] (at 50.0 µM), 98% (active); in experiment [2] (setting [7]), 94% (active); in experiment [2] (setting [8]), 99% (active); in experiment [2] (at 50.0 µM) it was 98.8% (active). The growth inhibition in experiment [3] (setting [7]) was 89% (active); in experiment [3] (setting [8]) it was 98% (active); in experiment [3] (at 50.0 µM), 98.3% (active); in experiment [4] (setting [7]), 71% (active); in experiment [4] (setting [8]), 98% (active); in experiment [4] (at 50.0 µM), 95.8% (active). Moreover, the growth inhibition in experiment [5] (setting [7]) was 34%; in experiment [5] (setting [8]) it was 98% (active); in experiment [5] (at 50.0 µM) it was 98.1% (active); in experiment [6] (setting [7]), 91% (active); in experiment [6] (setting [8]), 98% (active); in experiment [6] (at 50.0 µM) it was 98.8% (active).

With `CSCCC([NH-])C(=O)O.CSCCC([NH-])C(=O)O.[Zn+2]` (stereo not given), the growth inhibition in experiment [1] (setting [7]) is 2%; in experiment [1] (setting [8]), 1%; in experiment [1] (at 50.0 µM) it was 98.2% (active); in experiment [2] (setting [7]), 1%; in experiment [2] (setting [8]) it was 1%; in experiment [2] (at 50.0 µM), 99.2% (active). Besides, the growth inhibition is 2% in experiment [3] (setting [7]); -1% in experiment [3] (setting [8]); 99.2% (active) in experiment [3] (at 50.0 µM); 4% in experiment [4] (setting [7]); -6% in experiment [4] (setting [8]); 99.2% (active) in experiment [4] (at 50.0 µM). Further, the growth inhibition was 4% in experiment [5] (setting [7]); 6% in experiment [5] (setting [8]); 99% (active) in experiment [5] (at 50.0 µM); 4% in experiment [6] (setting [7]); 3% in experiment [6] (setting [8]); 99.3% (active) in experiment [6] (at 50.0 µM).

Turning to `CCCCCc1cc(/C=C2/N=C(c3ccc[nH]3)C=C2OC)[nH]c1C`, the growth inhibition in experiment [1] (setting [7]) is 47%; in experiment [1] (setting [8]), 77% (active); in experiment [1] (at 50.0 µM) it was 83.9% (active); in experiment [2] (setting [7]) it was 49%; in experiment [2] (setting [8]), 81% (active); in experiment [2] (at 50.0 µM), 85.5% (active). In addition, the growth inhibition in experiment [3] (setting [7]) is 75% (active); in experiment [3] (setting [8]), 86% (active); in experiment [3] (at 50.0 µM), 86.8% (active); in experiment [4] (setting [7]), 46%; in experiment [4] (setting [8]) it was 81% (active); in experiment [4] (at 50.0 µM), 84.3% (active). Further, the growth inhibition is 80% (active) in experiment [5] (setting [7]); 79% (active) in experiment [5] (setting [8]); 83.8% (active) in experiment [5] (at 50.0 µM); 71% (active) in experiment [6] (setting [7]); 77% (active) in experiment [6] (setting [8]); 84% (active) in experiment [6] (at 50.0 µM).

Turning to `CCC[CH2][Sn]1([CH2]CCC)[O]c2ccccc2[O]1`, the growth inhibition in experiment [1] (setting [7]) was 9%; in experiment [1] (setting [8]), 95% (active); in experiment [1] (at 50.0 µM) it was 89% (active); in experiment [2] (setting [7]), 23%; in experiment [2] (setting [8]), 94% (active); in experiment [2] (at 50.0 µM), 90.8% (active). Also, the growth inhibition was 13% in experiment [3] (setting [7]); 94% (active) in experiment [3] (setting [8]); 90.5% (active) in experiment [3] (at 50.0 µM); 0% in experiment [4] (setting [7]); 92% (active) in experiment [4] (setting [8]); 83.8% (active) in experiment [4] (at 50.0 µM). In addition, the growth inhibition in experiment [5] (setting [7]) is 35%; in experiment [5] (setting [8]) it was 95% (active); in experiment [5] (at 50.0 µM), 89.4% (active); in experiment [6] (setting [7]), 11%; in experiment [6] (setting [8]) it was 96% (active); in experiment [6] (at 50.0 µM), 89.1% (active).

In the case of `CC(C)(C)[Si](OC(=O)N(CCCl)CCCl)(c1ccccc1)c1ccccc1`, the growth inhibition in experiment [1] (setting [7]) is 22%; in experiment [1] (setting [8]), 82% (active); in experiment [1] (at 50.0 µM), 67.2%; in experiment [2] (setting [7]), 10%; in experiment [2] (setting [8]), 76% (active); in experiment [2] (at 50.0 µM), 20.8%. Further, the growth inhibition in experiment [3] (setting [7]) was 13%; in experiment [3] (setting [8]) it was 82% (active); in experiment [3] (at 50.0 µM), 79.5% (active); in experiment [4] (setting [7]), 19%; in experiment [4] (setting [8]), 83% (active); in experiment [4] (at 50.0 µM), 68.4%. In addition, the growth inhibition is -2% in experiment [5] (setting [7]); 93% (active) in experiment [5] (setting [8]); 68.6% in experiment [5] (at 50.0 µM); 15% in experiment [6] (setting [7]); 85% (active) in experiment [6] (setting [8]); 90.3% (active) in experiment [6] (at 50.0 µM).

Regarding `CN(C)[PH+](N(C)C)N(C)C.CN(C)[PH+](N(C)C)N(C)C.[C-]#[O+].[C-]#[O+].[C-]#[O+].[C-]#[O+].[C-]#[O+].[C-]#[O+].[Co].[Co].[Hg]`, the growth inhibition is 3% in experiment [1] (setting [7]); 16% in experiment [1] (setting [8]); 98.2% (active) in experiment [1] (at 50.0 µM); 3% in experiment [2] (setting [7]); 16% in experiment [2] (setting [8]); 99.7% (active) in experiment [2] (at 50.0 µM). Besides, the growth inhibition in experiment [3] (setting [7]) was 1%; in experiment [3] (setting [8]) it was 9%; in experiment [3] (at 50.0 µM), 99.6% (active); in experiment [4] (setting [7]) it was -3%; in experiment [4] (setting [8]) it was 2%; in experiment [4] (at 50.0 µM), 99.2% (active). The growth inhibition is 2% in experiment [5] (setting [7]); 13% in experiment [5] (setting [8]); 99.5% (active) in experiment [5] (at 50.0 µM); 5% in experiment [6] (setting [7]); 20% in experiment [6] (setting [8]); 98.8% (active) in experiment [6] (at 50.0 µM).

As to `NC(=S)C1=C(N)Oc2c(c(=O)oc3ccccc23)C1c1ccc(Br)cc1` (stereo not given), the growth inhibition in experiment [1] (setting [7]) is -7%; in experiment [1] (setting [8]), 66%; in experiment [1] (at 50.0 µM) it was 20.1%; in experiment [2] (setting [7]), 10%; in experiment [2] (setting [8]), 73% (active); in experiment [2] (at 50.0 µM), 53.7%. Also, the growth inhibition was 10% in experiment [3] (setting [7]); 76% (active) in experiment [3] (setting [8]); 57.9% in experiment [3] (at 50.0 µM); 16% in experiment [4] (setting [7]); 85% (active) in experiment [4] (setting [8]); 21.4% in experiment [4] (at 50.0 µM). Besides, the growth inhibition is 7% in experiment [5] (setting [7]); 90% (active) in experiment [5] (setting [8]); 62.6% in experiment [5] (at 50.0 µM); -2% in experiment [6] (setting [7]); 91% (active) in experiment [6] (setting [8]); 62.5% in experiment [6] (at 50.0 µM).

Turning to `CCCCCCCC(=O)[O][Hg][c]1ccccc1`, the growth inhibition in experiment [1] (setting [7]) is 99% (active); in experiment [1] (setting [8]), 99% (active); in experiment [1] (at 50.0 µM), 99.5% (active); in experiment [2] (setting [7]) it was 100% (active); in experiment [2] (setting [8]), 100% (active); in experiment [2] (at 50.0 µM) it was 99.8% (active). For the same molecule, the growth inhibition in experiment [3] (setting [7]) was 100% (active); in experiment [3] (setting [8]), 100% (active); in experiment [3] (at 50.0 µM) it was 99.7% (active); in experiment [4] (setting [7]), 99% (active); in experiment [4] (setting [8]), 99% (active); in experiment [4] (at 50.0 µM), 99.5% (active). Besides, the growth inhibition in experiment [5] (setting [7]) was 100% (active); in experiment [5] (setting [8]) it was 99% (active); in experiment [5] (at 50.0 µM), 99.8% (active); in experiment [6] (setting [7]), 100% (active); in experiment [6] (setting [8]) it was 100% (active); in experiment [6] (at 50.0 µM) it was 99.7% (active).
